Laboratory results taken from PubChem BioAssay (Tox21).
Results filed as inconclusive are left out. The source made the active and inactive calls. Calls follow the shape of the dose curve; as a rule, active = well fitted curve in the direction sought with a large enough effect in the repeat runs; inconclusive = weak or mixed curves; inactive = no such curve, though single readings can be large; an effect the other way counts as inactive or inconclusive.

Tests used:
[1] = qHTS RealTime-Glo MT Cell Viability Assay in HepG2 cells - 24 hour (AID 1224867); also: nearly all actives have a fitted effect of over 50% in size
Procedure, shortened: (§1)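 qHTS, HepG2, 600 cells/well, RealTime-Glo (NanoLuc + prosubstrate) added with cells; 5 h preincubation; DMSO compound addition; 37 C; luminescence at 0/8/16/24/32/40 h.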

[2] = qHTS RealTime-Glo MT Cell Viability Assay in HEK293 cells - 32 hour (AID 1224868); also: top concentration of the series differs between compounds; nearly all actives have a fitted effect of over 50% in size
Procedure, shortened: (§2)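 Assay medium contained NanoLuc luciferase plus cell-permeant prosubstrate, added with HEK293 cells at 600 cells/well. After 5 h at 37 C/5% CO2 compounds were added; plates stayed at 37 C for 40 h with serial luminescence reads.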

[3] = A CellTox Green Cytotoxicity Assay to monitor cytotoxicity in HEK293 cells - 0 hour (AID 1224869); also: nearly all actives have a fitted effect of over 50% in size
Procedure, shortened: (§3)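 Real-time, in one plate: 600 HEK293 cells/well with dead-cell DNA dye, pinned compound after 5 h, 37 C incubation over 40 h; viable cells give no appreciable fluorescence.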

[4] = qHTS RealTime-Glo MT Cell Viability Assay in HepG2 cells - 40 hour (AID 1224870); also: nearly all actives have a fitted effect of over 50% in size
Procedure, shortened: (§4)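 HepG2 cells (600/well) mixed with RealTime-Glo MT reagent, settled 5 h at 37 C/5% CO2 before compound addition. Nonlytic NanoLuc luminescence from viable-cell prosubstrate reduction read repeatedly during 40 h treatment at 37 C.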

[5] = A CellTox Green Cytotoxicity Assay to monitor cytotoxicity in HEK293 cells - 40 hour (AID 1224871); also: nearly all actives have a fitted effect of over 45% in size
Procedure, shortened: as §3

[6] = qHTS RealTime-Glo MT Cell Viability Assay in HEK293 cells - 16 hour (AID 1224872)
Procedure, shortened: as §2

[7] = qHTS RealTime-Glo MT Cell Viability Assay in HepG2 cells - 8 hour (AID 1224873); also: nearly all actives have a fitted effect of over 55% in size
Procedure, shortened: as §4

[8] = qHTS RealTime-Glo MT Cell Viability Assay in HEK293 cells - 40 hour (AID 1224874); settings: RealTime-Glo luminescence; max response: active compounds read low; also: nearly all actives have a fitted effect of over 50% in size
Procedure, shortened: (§5)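 Kinetic, non-lysing viability readout. Seed HEK293 (600/well) with reagent, incubate 5 h at 37 C/5% CO2, pin 23 nL compound in DMSO, incubate at 37 C, read luminescence at 0, 8, 16, 24, 32, 40 h.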

[9] = A CellTox Green Cytotoxicity Assay to monitor cytotoxicity in HEK293 cells - 24 hour (AID 1224875); also: series mostly up to about 77 µM; nearly all actives have a fitted effect of over 45% in size
Procedure, shortened: as §3

[10] = A CellTox Green Cytotoxicity Assay to monitor cytotoxicity in HepG2 cells - 16 hour (AID 1224876); also: nearly all actives have a fitted effect of over 45% in size
Procedure, shortened: (§6)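 Cytotoxicity was tracked as dead-cell DNA fluorescence in HepG2 cells treated with test compounds at 37 C; each time-point value comes from one kinetic series spanning 0, 8, 16, 24, 32 and 40 h.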

[11] = qHTS RealTime-Glo MT Cell Viability Assay in HepG2 cells - 32 hour (AID 1224877); also: nearly all actives have a fitted effect of over 55% in size
Procedure, shortened: as §1

[12] = A CellTox Green Cytotoxicity Assay to monitor cytotoxicity in HepG2 cells - 24 hour (AID 1224878); also: nearly all actives have a fitted effect of over 45% in size
Procedure, shortened: as §6

[13] = A CellTox Green Cytotoxicity Assay to monitor cytotoxicity in HepG2 cells - 40 hour (AID 1224879); also: nearly all actives have a fitted effect of over 40% in size
Procedure, shortened: as §6

[14] = qHTS RealTime-Glo MT Cell Viability Assay in HEK293 cells - 0 hour (AID 1224880)
Procedure, shortened: as §5

[15] = A CellTox Green Cytotoxicity Assay to monitor cytotoxicity in HEK293 cells - 32 hour (AID 1224881); also: nearly all actives have a fitted effect of over 40% in size
Procedure, shortened: as §3

[16] = A CellTox Green Cytotoxicity Assay to monitor cytotoxicity in HepG2 cells - 0 hour (AID 1224882); also: nearly all actives have a fitted effect of over 35% in size
Procedure, shortened: as §6

[17] = A CellTox Green Cytotoxicity Assay to monitor cytotoxicity in HepG2 cells - 32 hour (AID 1224883); also: nearly all actives have a fitted effect of over 50% in size
Procedure, shortened: as §6

[18] = A CellTox Green Cytotoxicity Assay to monitor cytotoxicity in HEK293 cells - 8 hour (AID 1224884); also: nearly all actives have a fitted effect of over 35% in size; also: potency is read from the fitted curve at half-maximal effect
Procedure, shortened: as §3

[19] = qHTS RealTime-Glo MT Cell Viability Assay in HepG2 cells - 16 hour (AID 1224885); also: nearly all actives have a fitted effect of over 50% in size
Procedure, shortened: as §1

[20] = qHTS RealTime-Glo MT Cell Viability Assay in HEK293 cells - 24 hour (AID 1224886)
Procedure, shortened: as §2
% is scaled to controls: 0 for no effect and ±100 for the full control effect.

CCCCC[Si](OCC)(OCC)OCC
inactive: outcome [1] | Potency [2] | Potency [3] | outcome [4] | Potency [5] | Potency [6] | outcome [7] | max response [8] -19.8% | Potency [9] | Potency [10] | outcome [11] | Potency [12] | Potency [13] | outcome [14] | Potency [15] | Potency [16] | Potency [17] | Potency [18] | outcome [19] | Potency [20]

CCCCOC(=O)C(=O)OCCCC
inactive: outcome [1] | Potency [2] | Potency [3] | outcome [4] | Potency [5] | Potency [6] | outcome [7] | max response [8] 0.934% | Potency [9] | Potency [10] | outcome [11] | Potency [12] | Potency [13] | outcome [14] | Potency [15] | Potency [16] | Potency [17] | Potency [18] | outcome [19] | Potency [20]

CC(C)COC(=O)COc1ccc(Cl)cc1Cl
inactive: outcome [1] | Potency [2] | Potency [3] | outcome [4] | Potency [5] | Potency [6] | outcome [7] | max response [8] 6.46% | Potency [9] | Potency [10] | outcome [11] | Potency [12] | Potency [13] | outcome [14] | Potency [15] | Potency [16] | Potency [17] | outcome [19] | Potency [20]
active: Potency [18] 43.6 µM

CC(C)SCc1ccco1
inactive: outcome [1] | Potency [2] | Potency [3] | outcome [4] | Potency [5] | Potency [6] | outcome [7] | max response [8] 4.71% | Potency [9] | Potency [10] | outcome [11] | Potency [12] | Potency [13] | outcome [14] | Potency [15] | Potency [16] | Potency [17] | Potency [18] | outcome [19] | Potency [20]

CN[C@@H]1[C@@H](O)[C@@H](O[C@@H]2[C@H](O)[C@H](O[C@H]3OC(CN)=CC[C@H]3N)[C@@H](N)C[C@H]2N)OCC1(C)O (stereo not given in full)
inactive: outcome [1] | Potency [2] | Potency [3] | outcome [4] | Potency [5] | Potency [6] | outcome [7] | max response [8] 1.03% | Potency [9] | Potency [10] | outcome [11] | Potency [12] | Potency [13] | outcome [14] | Potency [15] | Potency [16] | Potency [17] | Potency [18] | outcome [19] | Potency [20]

C=CCOC(=O)c1ccc(C(=O)OCC=C)c(C(=O)OCC=C)c1
inactive: outcome [1] | Potency [2] | Potency [3] | outcome [4] | Potency [5] | Potency [6] | outcome [7] | max response [8] 4.3% | Potency [9] | Potency [10] | outcome [11] | Potency [12] | Potency [13] | outcome [14] | Potency [15] | Potency [16] | Potency [17] | Potency [18] | outcome [19] | Potency [20]

CCCCCCCC[Si](OCC)(OCC)OCC
inactive: outcome [1] | Potency [2] | Potency [3] | outcome [4] | Potency [5] | Potency [6] | outcome [7] | max response [8] 0.929% | Potency [9] | Potency [10] | outcome [11] | Potency [12] | Potency [13] | outcome [14] | Potency [15] | Potency [16] | Potency [17] | Potency [18] | outcome [19] | Potency [20]

C=CCOCC(O)CCl (stereo not given)
inactive: outcome [1] | Potency [2] | Potency [3] | outcome [4] | Potency [5] | Potency [6] | outcome [7] | max response [8] 0.946% | Potency [9] | Potency [10] | outcome [11] | Potency [12] | Potency [13] | outcome [14] | Potency [15] | Potency [16] | Potency [17] | Potency [18] | outcome [19] | Potency [20]

Nc1ccc(S(=O)(=O)Nc2ccccn2)cc1
inactive: outcome [1] | Potency [2] | Potency [3] | outcome [4] | Potency [5] | Potency [6] | outcome [7] | max response [8] -4.15% | Potency [9] | Potency [10] | outcome [11] | Potency [12] | Potency [13] | outcome [14] | Potency [15] | Potency [16] | Potency [17] | Potency [18] | outcome [19] | Potency [20]

BrC/C=C/CBr
inactive: activity change, negative = cytotoxicity [1] 3.48% [at 15.8 µM] | activity change, negative = cytotoxic [2] -0.679% [at 15.8 µM] | cytotoxicity [3] 0.203% [at 15.8 µM] | activity change, negative = cytotoxic [4] -1.8% [at 15.8 µM] | cytotoxicity increase [5] 1.51% [at 15.8 µM] | activity change, negative = cytotoxicity [6] 1.42% [at 15.8 µM] | viability change, negative = cytotoxic [7] 2.32% [at 15.8 µM] | max response [8] -1.67% | activity change [9] 2.67% [at 15.8 µM, active compounds read high] | cytotoxicity increase [10] -13.9% [at 15.8 µM] | activity change, negative = cytotoxic [11] -0.147% [at 15.8 µM] | cytotoxicity [12] -16.1% [at 15.8 µM] | cytotoxicity increase [13] -17.2% [at 15.8 µM] | activity change, negative = cytotoxicity [14] -1.92% [at 15.8 µM] | cytotoxicity increase [15] -1.01% [at 15.8 µM] | cytotoxicity [16] -11.8% [at 15.8 µM] | cytotoxicity increase [17] -16.5% [at 15.8 µM] | cytotoxicity increase [18] 1.66% [at 15.8 µM] | activity change, negative = cytotoxic [19] 4.65% [at 15.8 µM] | activity change, negative = cytotoxicity [20] 0.605% [at 15.8 µM]

CC(=O)OC[C@H]1O[C@@H](OC(C)=O)[C@H](OC(C)=O)[C@@H]1OC(C)=O
inactive: outcome [1] | Potency [2] | Potency [3] | outcome [4] | Potency [5] | Potency [6] | outcome [7] | max response [8] 5.33% | Potency [9] | Potency [10] | outcome [11] | Potency [12] | Potency [13] | outcome [14] | Potency [15] | Potency [16] | Potency [17] | Potency [18] | outcome [19] | Potency [20]
